Source: PubChem BioAssay (NCATS)
Records with an inconclusive call do not appear. The source made the active and inactive calls. Unless noted, the call rests on the fitted dose curve; in most records, active means well fitted curve in either direction with a large enough effect (not every such curve was filed as active); inconclusive means small, poorly fitted or top-dose-only effect, or another doubt; inactive means flat fitted curve, though single readings scatter.

Test system: not listed separately
Assay: AP1 Signaling Pathway (AID 357); further: on the % scale 0 is the no-effect control and ±100 the full control effect
Conditions: ME-180 (cervical carcinoma) AP-1-bla reporter, EGF-induced, beta-lactamase ratio, 5 h; at 7.69 µM (top of the series) unless noted
Method in brief: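 AP-1-bla ME-180 cells with beta-lactamase reporter under AP-1 response element, stimulated with EC50 EGF; compounds titrated, 5 hours at 37 degrees Celsius. CCF4 read at 460/530 nm ratio; positive and negative modulators judged by AC50.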

Structure (SMILES) | activity change, negative = inhibition
c1cncc(CNc2ccnc(-c3ccc4c(c3)OCO4)n2)c1 | -20.8% (inactive)
COc1ccc(-n2c(C)c(C(C)=O)c3cc(O)ccc32)cc1 | -14.7% [at 17.2 µM] (inactive)
CNc1oc(-c2cccs2)nc1C#N | 3.62% [at 17.2 µM] (inactive)

Test system: not listed separately
Assay: NFAT Signaling Pathway (AID 444);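 further: carbachol stimulus at about its EC50 of 1 µM final; on the % scale 0 is the no-effect control and ±100 the full control effect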
Conditions: Jurkat NFAT-bla M1, carbachol, beta-lactamase ratio, 5 h; at 7.69 µM (top of the series) unless noted
Method in brief: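 Read-out: CCF4 FRET ratio (460 nm/530 nm) after 1 h RT dye loading, used for %activity and AC50 from titration series. Cells: Jurkat NFAT-β-lactamase/M1 line, treated with compound plus 1 uM carbachol for 5 h, 37 °C.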

Structure (SMILES) | activity change, negative = inhibition
c1cncc(CNc2ccnc(-c3ccc4c(c3)OCO4)n2)c1 | 16% (inactive)
COc1ccc(-n2c(C)c(C(C)=O)c3cc(O)ccc32)cc1 | 1.89% [at 17.2 µM] (inactive)
CNc1oc(-c2cccs2)nc1C#N | 11.4% [at 17.2 µM] (inactive)

Molecular target: Glucocorticoid receptor (Homo sapiens) (UniProt P04150)
Sequence (P04150 whole entry, looked up): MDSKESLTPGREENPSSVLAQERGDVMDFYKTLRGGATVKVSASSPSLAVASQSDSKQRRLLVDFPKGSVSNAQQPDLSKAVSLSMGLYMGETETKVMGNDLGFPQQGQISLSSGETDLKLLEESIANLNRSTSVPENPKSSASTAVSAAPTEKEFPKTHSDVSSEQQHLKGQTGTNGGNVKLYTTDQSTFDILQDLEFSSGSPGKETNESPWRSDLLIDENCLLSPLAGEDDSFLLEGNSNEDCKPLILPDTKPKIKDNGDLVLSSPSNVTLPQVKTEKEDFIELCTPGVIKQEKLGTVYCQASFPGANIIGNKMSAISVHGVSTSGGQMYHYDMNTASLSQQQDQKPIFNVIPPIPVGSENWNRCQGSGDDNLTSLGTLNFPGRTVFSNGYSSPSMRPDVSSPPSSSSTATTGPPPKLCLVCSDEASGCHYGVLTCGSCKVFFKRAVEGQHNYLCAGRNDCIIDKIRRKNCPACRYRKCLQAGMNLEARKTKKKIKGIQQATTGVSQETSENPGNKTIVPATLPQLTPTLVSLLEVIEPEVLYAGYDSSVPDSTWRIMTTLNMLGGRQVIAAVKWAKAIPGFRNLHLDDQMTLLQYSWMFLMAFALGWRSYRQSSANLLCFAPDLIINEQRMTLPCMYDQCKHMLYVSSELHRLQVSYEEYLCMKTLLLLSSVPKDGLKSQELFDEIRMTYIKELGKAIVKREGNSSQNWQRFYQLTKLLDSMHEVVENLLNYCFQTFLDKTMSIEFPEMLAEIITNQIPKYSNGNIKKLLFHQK
Assay: GR-GFP Redistribution (AID 450;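 active means compounds whose dose series gives a full or clear partial fitted curve of increased nuclear translocation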; further: potency means the concentration at half of the fitted maximal effect)
Conditions: U2OS GR-GFP nuclear translocation, laser cytometry, 2 h

Structure (SMILES) | Potency
c1cncc(CNc2ccnc(-c3ccc4c(c3)OCO4)n2)c1 | > 46 µM (inactive)
COc1ccc(-n2c(C)c(C(C)=O)c3cc(O)ccc32)cc1 | > 20.6 µM (inactive)
CNc1oc(-c2cccs2)nc1C#N | > 20.6 µM (inactive)

Molecular target: Mitogen-activated protein kinase 10 (Mus musculus) (UniProt Q61831)
Assay: JNK3 AlphaScreen Assay (AID 530);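 further: kinase came from lysate of stimulated human HepG2 cells; signal reports phosphorylation of biotinylated GST-cJun 1-79 at Ser73 with 10 µM ATP; on the % scale 0 is the no-effect control and ±100 the full control effect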
Conditions: JNK3 lysate, c-Jun phosphorylation; series mostly up to 57.1 µM; activity change, negative = inhibition: at the top concentration
Method in brief: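 Compound titrations were preincubated 15 minutes at room temperature with substrate, antibody and pre-activated JNK3-containing HepG2 lysate. Reactions were started with 10 uM ATP and stopped with EDTA-containing bead buffer for AlphaScreen detection.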

Structure (SMILES) | activity change, negative = inhibition
CCCn1c(-c2ccc(F)cc2)nc2c(NCCN3CCCC3)nc(C)nc21 | -6.67% (inactive)
COCCNc1nc(C)nc2c1nc(-c1ccccc1)n2CCN(C)C | 1.37% (inactive)
CCCn1c(C)nc2c(N(CCN(CC)CC)CCN(CC)CC)nc(C)nc21 | -0.787% (inactive)
CCN(CC)CCCn1c(-c2ccccc2)nc2c(N3CCOCC3)nc(C)nc21 | 5.74% (inactive)
CCN(CC)CCCn1c(-c2ccccc2)nc2c(NCCOC)nc(C)nc21 | 4.11% (inactive)
CCCn1c(C)nc2c(NCCCN(CCO)CCO)nc(C)nc21 | -0.0134% (inactive)
CCCn1c(C)nc2c(NC(C)CN(C)C)nc(C)nc21 (stereo not drawn) | 3.09% (inactive)
Cc1nc(NCCO)c2nc(-c3ccccc3)n(CC3CCN(C)CC3)c2n1 | 0.493% (inactive)
Cc1nc(N2CCOCC2)c2nc(-c3ccccc3)n(CC3CCN(C)CC3)c2n1 | -12.7% (inactive)
CCCn1c(C)nc2c(N3CCN(C)CC3)nc(C)nc21 | 0.718% (inactive)
CCCn1c(C)nc2c(NCC(C)(C)CN(C)C)nc(C)nc21 | 1.94% (inactive)
CCCn1c(C)nc2c(N3CCC(N(C)C)C3)nc(C)nc21 (stereo not drawn) | 0.56% (inactive)
Cc1cccc(CNc2ncnc3ccc(-c4cccnc4)cc23)c1 | -20.9% (inactive)
CCCn1c(C)nc2c(NCCN(C(C)C)C(C)C)nc(C)nc21 | 1.72% (inactive)
CCCn1c(C)nc2c(NCC3CCCN3CC)nc(C)nc21 (stereo not drawn) | 0.125% (inactive)

Molecular target: Cytochrome P450 3A4 (Homo sapiens) (UniProt P08684)
Sequence (P08684 whole entry, looked up): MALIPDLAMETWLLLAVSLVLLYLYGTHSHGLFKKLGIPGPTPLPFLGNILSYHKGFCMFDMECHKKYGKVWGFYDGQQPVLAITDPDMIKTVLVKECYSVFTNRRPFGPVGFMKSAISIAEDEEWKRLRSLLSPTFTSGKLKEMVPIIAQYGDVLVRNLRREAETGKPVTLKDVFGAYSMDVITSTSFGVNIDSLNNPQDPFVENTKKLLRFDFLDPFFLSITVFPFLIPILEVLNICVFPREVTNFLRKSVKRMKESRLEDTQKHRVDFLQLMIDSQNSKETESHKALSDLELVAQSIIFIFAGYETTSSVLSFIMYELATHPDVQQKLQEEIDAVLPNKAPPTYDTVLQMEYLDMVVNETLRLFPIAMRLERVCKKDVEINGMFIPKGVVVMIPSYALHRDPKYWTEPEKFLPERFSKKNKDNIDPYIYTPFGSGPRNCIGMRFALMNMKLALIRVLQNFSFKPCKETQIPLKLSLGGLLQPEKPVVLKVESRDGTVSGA
Assay: qHTS Assay for Inhibitors and Substrates of Cytochrome P450 3A4 (AID 884; active means well fitted inhibition curve with a large enough effect; further: on the % scale 0 is the no-effect control and ±100 the full control effect; nearly all actives have a fitted effect of over 50% in size)
Conditions: recombinant CYP3A4, Luciferin-PPXE luminescence; series mostly up to 57.1 µM; activity change, negative = inhibition: at the top concentration
Method in brief: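 20 nM human CYP3A4 with 25 uM Luciferin-PPXE (at KM) in 200 mM KPO4, preincubated 10 min with compound; NADPH regeneration started a 60 min RT reaction. Luciferin detected by luminescence, normalized to 57 uM ketoconazole as full inhibition.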

Structure (SMILES) | activity change, negative = inhibition
CCCn1c(-c2ccc(F)cc2)nc2c(NCCN3CCCC3)nc(C)nc21 | -24.1% (inactive)
COCCNc1nc(C)nc2c1nc(-c1ccccc1)n2CCN(C)C | -23.2% (inactive)
CCCn1c(C)nc2c(N(CCN(CC)CC)CCN(CC)CC)nc(C)nc21 | -9.39% (inactive)
CCN(CC)CCCn1c(-c2ccccc2)nc2c(N3CCOCC3)nc(C)nc21 | -22.4% (inactive)
CCN(CC)CCCn1c(-c2ccccc2)nc2c(NCCOC)nc(C)nc21 | -22.1% (inactive)
CCCn1c(C)nc2c(NCCCN(CCO)CCO)nc(C)nc21 | -28.1% (inactive)
CCCn1c(C)nc2c(NC(C)CN(C)C)nc(C)nc21 (stereo not drawn) | -33.3% (inactive)
Cc1nc(NCCO)c2nc(-c3ccccc3)n(CC3CCN(C)CC3)c2n1 | -12.6% (inactive)
Cc1nc(N2CCOCC2)c2nc(-c3ccccc3)n(CC3CCN(C)CC3)c2n1 | -1.01% (inactive)
CCCn1c(C)nc2c(N3CCN(C)CC3)nc(C)nc21 | -17.8% (inactive)
CCCn1c(C)nc2c(NCC(C)(C)CN(C)C)nc(C)nc21 | -19.8% (inactive)
CCCn1c(C)nc2c(N3CCC(N(C)C)C3)nc(C)nc21 (stereo not drawn) | -22.3% (inactive)
CCCn1c(C)nc2c(NCCN(C(C)C)C(C)C)nc(C)nc21 | -24.5% (inactive)
CCCn1c(C)nc2c(NCC3CCCN3CC)nc(C)nc21 (stereo not drawn) | -16% (inactive)
